HCMV antiviral – qHTS Assay for inhibitors of the human cytomegalovirus (HCMV); actives 4.5% (n = 410,000); HFF cells, HCMV-luciferase reporter, 72 h; hits give low values; activity change, negative = inhibition, % at 57.5 µM; AID 1259415, 2018; in the data active = activity change below about -60%; inconclusive = no clear call, values can overlap the other calls; inactive = above about -39%
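Cell-based, HFFs, 1000 cells/well, 16 h 37C; cpds in DMSO + HCMV-luc, MOI 1 PFU/cell; 72 h 37C; OneGlo luminescence after 5 min RT; norm. to buffer vs Salinomycin 10uM.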
LASV entry inh – qHTS for Inhibitors of binding or entry into cells for Lassa Virus; Lassa virus pseudotype entry inhibition, cell reporter; Potency, µM (top dose mostly 37.9 µM), most hits filed as inhibitors; actives 1.2% (n = 300,000); calls by dose curve; tested in HEK293 cells; also: nearly all actives have a fitted effect of over 50% in size
VACV Venus inh – qHTS for Stage-Specific Inhibitors of Vaccinia Orthopoxvirus: Venus Reporter Primary qHTS; Potency, µM (highest dose often 36.5 µM), hits mostly inhibitors; actives 0.46% (n = 330,000); Vaccinia virus Venus reporter expression, fluorescence; calls by dose curve; tested in A549 cells; also: nearly all actives have a fitted effect of over 30% in size
FMDV antiviral – High Throughput Screening for Foot and Mouth Disease Virus Antivirals | FMDV antiviral cell-based qHTS | Potency, µM (top dose mostly 57.9 µM), hits mostly inhibitors | actives 1.2% (n = 410,000); calls by dose curve; tested in HEK293T cells; also: read-out not given here; nearly all actives have a fitted effect of over 45% in size
Marburg entry inh – qHTS for inhibitors of binding or entry into cells for Marburg Virus | actives 1.8% (n = 300,000) | Marburg virus pseudotyped entry inhibition, cell reporter | Potency, µM (top dose mostly 37.8 µM), usual class: inhibitors; calls by dose curve; tested in HEK293 cells
VACV mCherry inh – qHTS for Stage-Specific Inhibitors of Vaccinia Orthopoxvirus: mCherry Reporter Primary qHTS | Potency, µM (highest dose often 36.5 µM), usual class: inhibitors | actives 0.63% (n = 310,000) | Vaccinia virus mCherry reporter infection, fluorescence; calls by dose curve; tested in A549 cells; also: nearly all actives have a fitted effect of over 35% in size
A number is an active result; – = inactive; ? = inconclusive; · = not tested or not shown. Hits are enriched below; roughly 6.5% of the tested compounds scored in any of these assays.

SMILES	HCMV antiviral	LASV entry inh	VACV Venus inh	FMDV antiviral	Marburg entry inh	VACV mCherry inh
CCSc1nnc(-c2cccc(S(=O)(=O)N(CC)CC)c2)n1Cc1ccccc1	–	23µM	·	?	15µM	·
CC(C)NC(=O)C1CCC(Cn2c(=O)c3sccc3n(CC(=O)N3CCCC3)c2=O)CC1 (configuration not stated)	-89	–	–	–	·	–
COc1ccc(N(CC(=O)NCc2ccccc2Cl)S(=O)(=O)c2c(C)noc2C)cc1	–	·	·	?	·	·
COc1cc(/C=C2\SC(=S)N(CCC(=O)N3CCCCC3)C2=O)cc(OC)c1OC	?	?	–	28.2µM	?	–
COc1cccc(OCc2cc(C(=O)N3CCC(c4ccncc4)CC3)no2)c1	-89.1	?	–	–	?	–
COc1ccc(CN2CCOCC2)cc1OC	–	–	–	–	–	·
CCCCNS(=O)(=O)c1ccc(NC(=O)Cc2ccc(OC)cc2)cc1	-67	–	–	–	?	–
CC(=O)c1ccccc1S(=O)(=O)N1CCN(c2nc(-c3cccs3)nc3ccccc23)CC1	·	·	–	·	·	–
CN(C)c1ccc(/C=N/NC(=O)c2ccccn2)cc1	–	?	–	–	?	–
CCN(CC)C(=O)CSc1nnc(-c2cc(-c3ccc(Cl)cc3)nc3ccccc23)o1	–	–	–	–	?	–
C=C1C2CC[C@]3(CCC4[C@@]5(C)CCC[C@@]4(CN(CCO)C5)[C@@H]3C2)[C@@H]1O (some centres not stated)	·	·	·	–	·	·
CCOC(=O)c1c(C(=O)OCC)c2c3ccccc3cc(C)n2c1C(=O)OC	·	·	·	·	–	·
Cc1cc(C(=O)N/N=C/c2cc(N=Nc3ccccc3)ccc2O)n[nH]1	·	11.2µM	?	–	0.501µM	?
COC(=O)N(Cc1ccccc1NC(=O)OC(C)(C)C)C(C(=O)NC1CCCC1)C(=O)c1c(C)cc(C)cc1C (configuration not stated)	–	·	·	·	·	·
NS(=O)(=O)c1ccc(CCNc2nc(CN3CCCCC3)nc3sc4c(c23)CCC4)cc1	–	–	·	–	21µM	·
O=C(NCCc1ccccn1)C1CC12CCN(C(=O)c1cccc(C(F)(F)F)c1)CC2 (configuration not stated)	·	·	–	–	·	–
Cc1ccc(S(=O)(=O)N2CCC(=O)N(CCOCc3cccc(F)c3)CC2)cc1	–	?	–	–	–	–
Cc1cc(NC(=O)c2cccn2-c2nnc(N3CCCCC3)s2)ccc1Br	–	–	–	–	·	–
N#Cc1cccc(NC(=O)C2CCN(c3ncccn3)CC2)c1	?	–	–	–	–	–
CCOc1ccc(S(=O)(=O)Nc2ccc3c(c2)CCCN3S(=O)(=O)c2ccc(C)cc2)cc1	-64.7	?	–	–	·	–
COc1ccc(-c2oc3ccc(N4CCOCC4)cc3c2C#CCO)cc1	-67	·	?	28µM	·	5.6µM
COc1ccc(-c2coc3c(C(=O)Nc4cccc(C(C)=O)c4)cccc23)c(C)c1	–	·	–	–	·	–
O=C(Nc1cccnc1)c1ccc(CN2CCc3ccccc3C2)cc1	–	–	·	?	–	·
Cc1cc(OCCCCNC(C)C)cc(C(C)C)c1	–	?	–	–	15µM	?
COc1ccc2oc(C(=O)N(C)Cc3ccc4c(c3)OCCO4)c(C)c2c1	–	–	–	–	–	–
SMILES	HCMV antiviral	LASV entry inh	VACV Venus inh	FMDV antiviral	Marburg entry inh	VACV mCherry inh
O=C(NC1CCCCC1)C(c1ccccn1)N(C(=O)Cc1cccs1)c1ccc(Cl)cc1 (configuration not stated)	–	–	·	–	10µM	·
COC(=O)C1=CN(C(C)C)C=C(C(=O)OC)C1c1cc(Br)c(OC)c(OC)c1	–	4.11µM	·	?	?	·
O=C1CCNc2cc3ccccc3cc21	·	–	?	–	–	22µM
Cc1ccc(S(=O)(=O)N(C)C)cc1NC(=S)NC12CC3CC(CC(C3)C1)C2	–	–	·	–	–	·
CSc1ccccc1NC(=O)CN1CCN(c2ccccn2)CC1	-63.0	·	·	–	·	·
Oc1cccc(C(Nc2ccccn2)c2ccc3cccnc3c2O)c1Cl (configuration not stated)	-82	?	?	–	?	?

Screening data as filed in PubChem BioAssay.
